In the library only some 19% were active in any assay of this set; here they are far more common.
HT1080-NT tox: kills 2HG-producing HT-1080-NT fibrosarcoma cells; 360,000 compounds, 1.6% hits; Potency, µM (highest dose often 46.1 µM), actives largely listed as cytotoxic; HT-1080-NT fibrosarcoma viability, CellTiter-Glo ATP luminescence, 48 h;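 note: NT is the 2HG producing partner of a matched IDH1 knockdown line; nearly all actives have a fitted effect of over 55% in size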
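Viability by CellTiter-Glo luminescence after 48 h compound exposure at 37C of HT-1080-NT cells (750/well, RPMI, 5% FBS). % activity scaled between DMSO wells and medium-only wells, then curve-fitted and categorized by curve class.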
TDP1 cell noCPT: qHTS for Inhibitors of human tyrosyl-DNA phosphodiesterase 1 (TDP1): qHTS in cells in absence of CPT. DT40 Tdp1-/- hTDP1 cells, no CPT, ATP luminescence, 48 h. Potency, µM (series often up to 46.2 µM), most hits filed as inhibitors. 420,000 compounds, 15% hits; note: nearly all actives have a fitted effect of over 55% in size
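Chicken DT40 Tdp1-/- cells complemented with human TDP1, screened without camptothecin (DMSO vehicle only), 400 cells/well. Compounds pin-transferred, cells incubated at 37 °C for at least 48 hr. Growth read as ATP-dependent luminescence (CellTiter-Glo, 30 min at RT).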
HT1080 IDH1KD tx: kills HT-1080 cells with IDH1 knockdown. HT-1080 IDH1 knockdown viability, ATP luminescence, 48 h. Potency, µM (series often up to 46.1 µM), actives largely listed as cytotoxic. 360,000 compounds, 2% hits
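In this qHTS, HT-1080 cells depleted of IDH1 are exposed for 48 h at 37 °C to compound titrations. Toxicity is scored from CellTiter-Glo luminescence, with DMSO as full viability and medium alone as none.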
TDP1 cell CPT: DT40-hTDP1 cell growth loss with CPT. Potency, µM (titrated, usually from 46.2 µM), hits mostly inhibitors. 420,000 compounds, 12% hits. chicken DT40 Tdp1-/-;hTDP1 cells + 20 nM CPT, ATP luminescence, 48 h; note: nearly all actives have a fitted effect of over 55% in size
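Cell growth measured by CellTiter-Glo luminescence after a minimum 48 h, 37 C compound exposure with 20 nM CPT in Tdp1-knockout DT40 cells stably expressing hTDP1, seeded 400/well; qHTS titration format.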
IL-1B inflam inh: blocks inflammasome-driven IL-1 beta release; 360,000 compounds, 4.7% hits; THP-1 LPS/ATP IL-1B secretion, AlphaLISA, 16 h; hits give low values; activity change, % at 57.5 µM; in the data active = activity change below about -50%; inconclusive = mostly about -30% to -49%
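Secreted IL-1B measured by AlphaLISA bead assay after 16 h compound exposure of THP-1 cells; compounds (final up to 57.5 uM) added 1 h before LPS (250 ng/mL) and ATP (1.25 mM) stimulation; lower signal means less secretion.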
Each line names hits and unclear results; the compound was inactive in the other large screens. Unless noted, calls come from the whole dose curve; as a rule, active = well fitted curve in the direction sought with a large enough effect; inconclusive = small, poorly fitted or top-dose-only effect, or another doubt; inactive = no such curve, though single readings can be large; an effect the other way counts as inactive or inconclusive.

O=C(O)C1C(c2ccccc2)=C1c1ccc(Br)cc1 (centres undefined)	none
Nc1ccc2nc(CCCO)[nH]c2c1	none
CC1=NC(C)(C)CC2CCC(O)C12 (centres undefined)	none
O=C(O)c1cccc(Cn2c(Cl)c(/C=N/NC(=O)c3cccc(O)c3)sc2=O)c1	none
CCc1ccc(C2=C(C)C(N3CCC(C(=O)NCc4ccccc4)CC3)=NS2(=O)=O)cc1	none (no result: HT1080-NT tox, HT1080 IDH1KD tx, IL-1B inflam inh)
COc1cccc(OC)c1-c1nn2c(-c3cc(-c4ccccc4)n[nH]3)nnc2s1	HT1080-NT tox inconclusive, TDP1 cell noCPT inconclusive, HT1080 IDH1KD tx inconclusive, TDP1 cell CPT 18.4µM
CC[N+](CC)(CC#Cc1ccccc1)CC(=O)c1ccc(Cl)cc1	TDP1 cell noCPT 5.8µM, TDP1 cell CPT 5.8µM
O=C(COC(=O)C1(c2ccc(F)cc2)CCCC1)NC1CC1	none
CN(CCO)S(=O)(=O)c1ccc2c(c1)C(=NO)c1cc(S(=O)(=O)N(C)CCO)ccc1-2	TDP1 cell noCPT 12µM
CN1CCC(N(C)S(=O)(=O)c2ccc(NC(=O)COc3cccc(C(F)(F)F)c3)cc2)CC1	TDP1 cell noCPT inconclusive, TDP1 cell CPT inconclusive, IL-1B inflam inh -53
Cc1nc2ccc(NC(=O)c3nn(C(C)C)c(=O)c4ccccc34)cc2s1	TDP1 cell noCPT inconclusive, TDP1 cell CPT inconclusive
COc1ccc(C)cc1NC(=O)CN1CCN(S(=O)(=O)c2ccc3ccccc3c2)CC1	TDP1 cell noCPT 16µM, TDP1 cell CPT 16µM
COC1CCCN(Cc2cn(C)nc2-c2ccc(Oc3ccccc3)cc2)C1 (centres undefined)	IL-1B inflam inh inconclusive
S=C(Nc1ccc(Nc2ccccc2)cc1)NC1CCCCCC1	HT1080-NT tox inconclusive, TDP1 cell noCPT 16µM, HT1080 IDH1KD tx inconclusive, TDP1 cell CPT 23µM, IL-1B inflam inh -79
O=C(COc1cc(F)ccc1[N+](=O)[O-])Nc1cc(S(=O)(=O)N2CCCC2)ccc1Cl	TDP1 cell noCPT inconclusive, TDP1 cell CPT inconclusive
CNC(=S)N(CCc1c(C)[nH]c2ccc(C)cc12)Cc1cc(OC)c(OC)c(OC)c1	TDP1 cell noCPT 14.6µM, TDP1 cell CPT inconclusive
COc1ccc(CCNC(=O)c2ccc3c(c2)N(Cc2ccc(F)cc2)CCS3)cc1OC	TDP1 cell noCPT 15µM, TDP1 cell CPT inconclusive
Cc1cc(C(=O)N/N=C/c2ccc3c(c2)OCO3)c(C)o1	TDP1 cell noCPT inconclusive, HT1080 IDH1KD tx inconclusive
OC(COc1ccc(Cl)cc1Cl)CN1CCc2ccccc2C1 (centres undefined)	HT1080-NT tox inconclusive, TDP1 cell noCPT inconclusive, HT1080 IDH1KD tx inconclusive, TDP1 cell CPT inconclusive
OC(c1ccc(Cl)cc1)c1ncc(-c2cccc(C(F)(F)F)c2)[nH]1 (centres undefined)	HT1080-NT tox inconclusive, TDP1 cell noCPT 21µM, HT1080 IDH1KD tx inconclusive, TDP1 cell CPT inconclusive, IL-1B inflam inh inconclusive
COc1ccc(C(=O)N2CCCC(c3cc(C(=O)NCc4ccccc4)no3)C2)cc1 (centres undefined)	TDP1 cell noCPT inconclusive, TDP1 cell CPT inconclusive
c1ccc(-c2ccc3c(c2)c2c4n3CCN=C4CCC2)cc1	HT1080-NT tox inconclusive, TDP1 cell noCPT inconclusive, HT1080 IDH1KD tx inconclusive, TDP1 cell CPT 23µM, IL-1B inflam inh inconclusive
Cc1ccc(C)c(Cn2c(O)c(N=NC(=S)Nc3ccccc3F)c3ccccc32)c1	TDP1 cell noCPT 2.91µM, TDP1 cell CPT 5.17µM
COc1cccc(NC(=O)CCC2CCN(C(=O)Cc3cccc(F)c3)CC2)c1	TDP1 cell noCPT 15µM, TDP1 cell CPT inconclusive
COc1ccc(OC)c(CCNC(=O)CCc2nnc3ccc(N4CCOCC4)nn23)c1	TDP1 cell CPT inconclusive
Cc1nn(CC(=O)Nc2ccccc2F)c(=O)c2c(C)n(-c3ccc(Cl)cc3)nc12	TDP1 cell noCPT inconclusive, TDP1 cell CPT 23µM (no result: HT1080-NT tox, HT1080 IDH1KD tx, IL-1B inflam inh)
COc1ccccc1N1CCN(C(=O)CCN2C(=O)c3cccc4cccc(c34)C2=O)CC1	TDP1 cell noCPT inconclusive, TDP1 cell CPT inconclusive
COc1cc(NC(=O)c2nccnc2N)cc(C(=O)Nc2cccc(C(F)(F)F)c2)c1	HT1080-NT tox inconclusive, TDP1 cell noCPT inconclusive, HT1080 IDH1KD tx inconclusive, TDP1 cell CPT inconclusive
O=c1c2ccccc2c(C=NCCCN2CCOCC2)c(O)n1Cc1ccccc1	TDP1 cell noCPT inconclusive, TDP1 cell CPT 18µM
O=C1C=C(NCCc2ccccc2)C2(CCCCC2)O1	none

Assay outcomes: PubChem BioAssay, National Center for Advancing Translational Sciences (NCATS)
